Data reported in the supplement of paper PMC13380429.

How the values were obtained:
[1] = tested on: Vero E6 infected with SARS-CoV-2; test: morphology score (similarity to uninfected cells); higher = more like uninfected cells; conditions: 24 h
[2] = tested on: Vero E6 infected with SARS-CoV-2; test: SARS-CoV-2 infection rate relative to infected DMSO; higher = more infection, active = 60 or less; conditions: 24 h

SMILES | morphology score [1] | SARS-CoV-2 infection rate [2]
CC#CC(=O)N1CC[C@@H](n2c(=O)n(-c3ccc(Oc4ccccc4)cc3)c3c(N)ncnc32)C1 (0.833333 µM) | -0.0591 | 90% (inactive)
CN(C)CCCC1(c2ccc(F)cc2)OCc2cc(C#N)ccc21 (stereo not given) [citalopram] (10 µM) | -0.167 | 107% (inactive)
CN1C2CCCC1CC(NC(=O)c1nn(C)c3ccccc13)C2 (stereo not given) [granisetron] (10 µM) | -0.16 | 98.5% (inactive)
CC1(C)CC(=O)C(C2C3=C(CC(C)(C)CC3=O)Oc3ccccc32)C(=O)C1 (stereo not given) (10 µM) | 0.28 | 98% (inactive)
O=C(O)C[C@H]1CC[C@H](c2ccc(NC(=O)c3nnc(Nc4ccc(F)c(F)c4)o3)cc2)CC1 (10 µM) | 0.115 | 91% (inactive)
N=C(NCc1ccc(Cl)cc1)SCCCc1c[nH]cn1 [clobenpropit] (10 µM) | 0.14 | 104% (inactive)
Oc1cc(O)c(Cl)cn1 [gimeracil] (10 µM) | 0.103 | 107% (inactive)
Nc1ccncc1N [amifampridine] (10 µM) | 0.0643 | 92% (inactive)
Clc1ccc(N2CCN(Cc3c[nH]c4ncccc34)CC2)cc1 (10 µM) | -0.0196 | 108% (inactive)
CN1CCN(c2ccc(C(=O)Nc3n[nH]c4ccc(Cc5cc(F)cc(F)c5)cc34)c(NC3CCOCC3)c2)CC1 [entrectinib] (0.833333 µM) | 0.134 | 96.5% (inactive)
Cc1ccccc1C(=O)Nc1ccc(C(=O)N2CCCC(N(C)C)c3ccccc32)cc1 (stereo not given) [mozavaptan] (0.833333 µM) | 0.0205 | 117% (inactive)
Cc1nc(Nc2ncc(C(=O)Nc3c(C)cccc3Cl)s2)cc(N2CCN(CCO)CC2)n1 [dasatinib] (0.833333 µM) | -0.0371 | 95.5% (inactive)
FC(F)(F)c1ccc(CNc2ccc(Cc3c[nH]c4ncccc34)cn2)cc1 (10 µM) | 0.0358 | 110% (inactive)
CCN1CCC[C@H]1CNC(=O)c1c(OC)ccc(Br)c1OC [remoxipride] (10 µM) | 0.159 | 98.5% (inactive)
CCCCC(=O)O[C@H]1CC[C@H]2[C@@H]3CCc4cc(O)ccc4[C@H]3CC[C@]12C (10 µM) | -0.00932 | 89% (inactive)
O=C(O)C1=CCNCC1 [isoguvacine] (10 µM) | 0.0662 | 99.5% (inactive)
N=C(N)NCc1cccc(I)c1 [iobenguane] (10 µM) | 0.132 | 100% (inactive)
CCC(=O)O[C@H]1CC[C@H]2[C@@H]3CCC4=CC(=O)CC[C@]4(C)[C@H]3CC[C@]12C (10 µM) | -0.129 | 110% (inactive)
CCCc1cc(C(N)=S)ccn1 [protionamide] (10 µM) | 0.198 | 98% (inactive)
CC(C)(C)NC[C@H](O)COc1nsnc1N1CCOCC1 [timolol] (10 µM) | -0.002 | 98.5% (inactive)
NC(=O)c1noc([C@H](CCCC2CCCCC2)CC(=O)NO)n1 (10 µM) | 0.51 | 85% (inactive)
COc1ccc(CN2C(=O)C(=O)c3cc(OC(F)(F)F)ccc32)cc1 (0.833333 µM) | 0.0284 | 102% (inactive)
Cc1ccc(-c2cn3c4c(sc3n2)CCCC4)cc1 [pifithrin-cyclic] (10 µM) | -0.115 | 106% (inactive)
COC(=O)c1sccc1S(=O)(=O)Nc1ccc(Nc2ccccc2)cc1OC (10 µM) | 0.112 | 95% (inactive)
CC1(C)[C@@H](OC(=O)CCC(=O)O)CC[C@]2(C)[C@H]3C(=O)C=C4[C@@H]5C[C@@](C)(C(=O)O)CC[C@]5(C)CC[C@@]4(C)[C@]3(C)CC[C@@H]12 (10 µM) | 0.0746 | 106% (inactive)
O=C(Nc1ccc(Cl)cc1)Nc1cccc(-c2cccc(N3CCCC3)n2)c1 (10 µM) | 0.00797 | 92.5% (inactive)
Cc1cc(C(=O)N2Cc3cnn(C)c3Nc3ccccc32)ccc1CNC(=O)N1CCC[C@H]1C(=S)N1CCCN(C)CC1 (10 µM) | 0.0545 | 110% (inactive)
Cc1c(N)cccc1Cn1ccc(OCCc2cccs2)cc1=O (10 µM) | 0.0738 | 102% (inactive)
COc1cc2c(N3CCN(C(=O)Nc4ccc(OC(C)C)cc4)CC3)ncnc2cc1OCCCN1CCCCC1 [tandutinib] (10 µM) | -0.0843 | 95.5% (inactive)
O=C(O)C1=CCCNC1 [guvacine] (10 µM) | 0.2 | 93% (inactive)
